KAT2A inh = inhibitors of human GCN5L2 histone acetyltransferase | Q92830 | GCN5L2 HAT assay, ThioGlo1 CoA-SH fluorescence | Potency, µM (titrated, usually from 58.9 µM), hits mostly inhibitors | 390,000 tested, 0.21% active
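GCN5L2 (20 nM) in 50mM HEPES pH 7.5, 0.1mM EDTA, 0.01% Tween-20 preincubated 15 min with compounds at room temperature. Reaction started with H3(1-25) 75uM, acetyl-CoA 70uM, ThioGlo1 50uM; CoA-thiol fluorescence (Ex340/Em540) read at 0 and 20 min.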
PI5P4Ka inh = blocks human PI5P4K alpha kinase activity. P48426. max response, %. PI5P4Kalpha enzyme, ADP-Glo luminescence, 60 min; hits give low values. AID 652105. 330,000 tested, 1.2% active; active = max response of -50% or lower; inconclusive = between -30% and -50%; inactive = -30% or higher; also: value at the top dose of about 77 µM
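ADP-Glo luminescence end-point read after a 60 min room-temperature kinase reaction of PI5P4Kalpha plus substrate, initiated with ATP at 5 microM final. Buffer: 0.038 M HEPES pH 7.4, EGTA, 0.1% CHAPS, 5% DMSO.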
PLK1 PBD inh = PLK1 (human) polo-box domain binding inhibition; Plk1 PBD binding of FITC phosphopeptide, fluorescence polarization; Potency, µM, actives largely listed as inhibitors; P53350; 360,000 tested, 2.8% active; AID 720504; also: series mostly up to about 57 µM; nearly all actives have a fitted effect of over 65% in size
JMJD2A Tudor inh = inhibitors of human JMJD2A Tudor domain; O75164; AlphaScreen JMJD2A-Tudor / H3K4me3 peptide binding; Potency, µM (doses to about 114 µM), usual class: inhibitors; 390,000 tested, 4.4% active; also: nearly all actives have a fitted effect of over 50% in size
HP1b binding inh = HP1-beta chromodomain-methylated histone interaction inhibition. AlphaScreen HP1-beta / biotin-H3K9me3 peptide binding. Potency, µM (titrated, usually from 114 µM), usual class: inhibitors. 390,000 tested, 0.56% active. AID 540317; also: nearly all actives have a fitted effect of over 70% in size
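HP1-beta protein (50 nM final) preincubated 30 min at room temperature with biotinylated H3(1-18)K9me3 peptide (50 nM) in PBS pH 7.4, 0.01% Tween-20, then compound added for 30 min. AlphaScreen streptavidin donor/nickel chelate acceptor beads (10 ug/mL final), 30 min dark, luminescence read.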
BAZ2B block = blocks human BAZ2B; AlphaScreen BAZ2B-H3K14Ac peptide displacement; Q9UIF8; Potency, µM (series often up to 114 µM), hits mostly inhibitors; 360,000 tested, 4.4% active; also: nearly all actives have a fitted effect of over 60% in size
Target sequence (Q9UIF8 whole entry, looked up): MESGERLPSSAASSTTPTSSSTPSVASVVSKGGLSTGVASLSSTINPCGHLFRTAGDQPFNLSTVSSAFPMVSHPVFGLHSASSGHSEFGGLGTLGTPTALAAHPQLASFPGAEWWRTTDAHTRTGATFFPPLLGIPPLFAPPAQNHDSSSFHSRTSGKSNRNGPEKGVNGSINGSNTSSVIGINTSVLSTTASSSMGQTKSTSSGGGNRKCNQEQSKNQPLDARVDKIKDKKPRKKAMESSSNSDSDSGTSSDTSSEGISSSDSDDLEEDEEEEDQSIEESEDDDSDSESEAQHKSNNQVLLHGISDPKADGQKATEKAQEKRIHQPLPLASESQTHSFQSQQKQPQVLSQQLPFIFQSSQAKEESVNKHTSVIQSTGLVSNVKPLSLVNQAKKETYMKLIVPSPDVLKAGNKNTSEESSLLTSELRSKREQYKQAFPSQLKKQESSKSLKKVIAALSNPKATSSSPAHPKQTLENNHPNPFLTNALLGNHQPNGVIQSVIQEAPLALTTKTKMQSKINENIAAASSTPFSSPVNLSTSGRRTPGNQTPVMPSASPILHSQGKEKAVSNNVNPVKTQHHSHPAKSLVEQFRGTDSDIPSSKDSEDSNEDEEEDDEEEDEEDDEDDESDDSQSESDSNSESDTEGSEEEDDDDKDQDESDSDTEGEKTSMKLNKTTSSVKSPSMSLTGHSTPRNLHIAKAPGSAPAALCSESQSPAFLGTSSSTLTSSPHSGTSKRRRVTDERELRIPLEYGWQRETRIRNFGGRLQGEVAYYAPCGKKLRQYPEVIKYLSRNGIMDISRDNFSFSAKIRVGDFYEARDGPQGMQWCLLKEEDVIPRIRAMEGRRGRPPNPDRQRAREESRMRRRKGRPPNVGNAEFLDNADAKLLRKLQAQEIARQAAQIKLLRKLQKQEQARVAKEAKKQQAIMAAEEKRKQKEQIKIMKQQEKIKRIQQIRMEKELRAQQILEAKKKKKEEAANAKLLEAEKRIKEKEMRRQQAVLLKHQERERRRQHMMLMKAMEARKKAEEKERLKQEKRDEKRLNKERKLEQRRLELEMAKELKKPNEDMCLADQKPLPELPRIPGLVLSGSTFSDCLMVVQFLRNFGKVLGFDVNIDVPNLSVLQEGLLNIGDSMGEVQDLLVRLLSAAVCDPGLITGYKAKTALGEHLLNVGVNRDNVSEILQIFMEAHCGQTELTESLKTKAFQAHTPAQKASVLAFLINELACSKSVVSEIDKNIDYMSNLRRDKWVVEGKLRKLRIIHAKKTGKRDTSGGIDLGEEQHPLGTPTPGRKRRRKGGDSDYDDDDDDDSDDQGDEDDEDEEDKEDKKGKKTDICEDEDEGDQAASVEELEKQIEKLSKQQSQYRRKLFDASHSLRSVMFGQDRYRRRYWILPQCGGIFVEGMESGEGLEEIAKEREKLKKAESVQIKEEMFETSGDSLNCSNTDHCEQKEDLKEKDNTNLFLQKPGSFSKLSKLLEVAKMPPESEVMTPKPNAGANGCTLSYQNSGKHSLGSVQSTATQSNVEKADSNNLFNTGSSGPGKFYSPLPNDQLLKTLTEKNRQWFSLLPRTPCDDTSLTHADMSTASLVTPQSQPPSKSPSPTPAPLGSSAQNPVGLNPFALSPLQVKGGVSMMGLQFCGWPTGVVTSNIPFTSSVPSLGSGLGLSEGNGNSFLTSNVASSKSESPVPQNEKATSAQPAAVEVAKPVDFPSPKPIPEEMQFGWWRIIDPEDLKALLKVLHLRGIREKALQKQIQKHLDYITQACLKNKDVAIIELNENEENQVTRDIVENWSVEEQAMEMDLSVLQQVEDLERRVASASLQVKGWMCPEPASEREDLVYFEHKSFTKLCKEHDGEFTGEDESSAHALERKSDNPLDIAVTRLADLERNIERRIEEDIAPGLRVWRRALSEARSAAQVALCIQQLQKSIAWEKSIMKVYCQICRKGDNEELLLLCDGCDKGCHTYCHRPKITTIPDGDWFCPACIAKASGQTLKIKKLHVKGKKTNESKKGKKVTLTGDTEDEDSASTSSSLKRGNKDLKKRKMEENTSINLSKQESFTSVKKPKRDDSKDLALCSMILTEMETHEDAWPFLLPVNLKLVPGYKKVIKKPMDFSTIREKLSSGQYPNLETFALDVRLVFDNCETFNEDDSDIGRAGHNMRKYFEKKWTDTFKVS
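AlphaScreen displacement of biotin-H3(5-23)K14Ac peptide (50 nM final) from BAZ2B (50 nM final) in PBS pH 7.4, 0.01% Tween-20; complex preformed 30 min RT, then compounds (top 110 uM) 30 min RT, beads 20 min dark.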
Of the large screens only hits and unclear results are named; the others gave an inactive call. A selection: hits, their analogues and other compounds. The true share with any hit is near 7%. Unless noted, calls follow the shape of the dose curve; as a rule, active = well fitted curve in the direction sought with a large enough effect; inconclusive = small, poorly fitted or top-dose-only effect, or another doubt; inactive = no such curve, though single readings can be large; an effect the other way counts as inactive or inconclusive.

Cc1cccc(N2CCN(C(=O)C3CCN(S(=O)(=O)c4cn(C)cn4)CC3)CC2)c1C	none (no result: PI5P4Ka inh, PLK1 PBD inh)
O=C1NC2CCCCC2C(=O)N1OS(=O)(=O)c1ccccc1 (stereo not drawn)	PLK1 PBD inh 0.75µM, JMJD2A Tudor inh inconclusive, HP1b binding inh 50µM (no result: KAT2A inh, BAZ2B block)
COCCCNC(=O)c1c(NC(=O)Cc2coc3cc(C)cc(C)c23)sc2c1CCCC2	none (no result: PI5P4Ka inh, PLK1 PBD inh)
COc1ccc(C(CC(=O)N2CCCC2)c2c(OC)cc(OC)c3ccc(=O)oc23)cc1 (stereo not drawn)	none
CSCc1nnc(NC(=O)c2ccc(S(=O)(=O)N(C)C)cc2)o1	PLK1 PBD inh 13µM, JMJD2A Tudor inh 20µM
Cc1oc(-c2ccc(C(=O)NCCc3ccc(Cl)cc3)cc2)nc1CSc1ccccc1	none (no result: PI5P4Ka inh, PLK1 PBD inh)
COc1cc(OC)c(NC(=O)C(C)n2c(=O)cc(-c3ccccc3)c3c(C)nn(C)c32)cc1Cl (stereo not drawn)	BAZ2B block inconclusive (no result: PI5P4Ka inh, PLK1 PBD inh)
CCCC12CN3CC(CCC)(CN(C1)C3c1ccco1)C2=O (stereo not drawn)	none
O=C(CCC(=O)Nc1ccc(Cl)cc1Cl)N/N=C/c1ccc([N+](=O)[O-])o1	BAZ2B block inconclusive
Cc1cc(=O)n2[nH]c(C)c(-c3ccccc3)c2n1	none
N#Cc1cccnc1N1CCN(C(=O)c2[nH]c(C(F)(F)F)nc2-c2ccccc2)CC1	none (no result: KAT2A inh, JMJD2A Tudor inh, HP1b binding inh, BAZ2B block)
CCOC(=O)N1CCC(NCCNC(=O)c2cccs2)CC1	JMJD2A Tudor inh 1.8µM, HP1b binding inh inconclusive, BAZ2B block 79µM
COc1cc(NC(=S)NCCN2CCOCC2)cc(OC)c1OC	none
N#C/C(=C/c1ccc(N2CCOCC2)o1)c1nc2ccccc2[nH]1	JMJD2A Tudor inh inconclusive, BAZ2B block inconclusive
Nc1ccc(N2CCCCCC2)cc1	BAZ2B block 32µM (no result: PI5P4Ka inh, PLK1 PBD inh, JMJD2A Tudor inh, HP1b binding inh)
CCOC(=O)c1cccc(NC(=O)c2cc3c(=O)n(Cc4cccnc4)ccc3nc2C)c1	none (no result: PI5P4Ka inh, PLK1 PBD inh)
COCc1cc(C)n(CC(=O)Nc2ccc(Cl)cc2Cl)c(=O)c1C#N	none
CC(=O)Oc1ccc2c(c1)Oc1cc(OC(C)=O)ccc1C21OC(=O)c2ccccc21	PLK1 PBD inh 6.7µM
COC(=O)c1c(N2C(=O)CC(Sc3ccccc3C(=O)O)C2=O)sc2c1CCCC2 (stereo not drawn)	PLK1 PBD inh 23.8µM, BAZ2B block 50.1µM
O=C(CN1CCN(S(=O)(=O)c2ccc(Br)cc2)CC1)c1ccc(O)c(O)c1	BAZ2B block inconclusive
CCCC(=O)Nc1sc(Cc2ccccc2)c(C)c1C(N)=O	PLK1 PBD inh 5.3µM, HP1b binding inh inconclusive
Nc1ccc(N2CCN(c3ccc(F)cc3)CC2)cc1	JMJD2A Tudor inh inconclusive, HP1b binding inh inconclusive, BAZ2B block 35µM
Cc1cc(NCCCn2ccnc2)n2nc(-c3ccc(Cl)cc3)cc2n1	JMJD2A Tudor inh inconclusive, BAZ2B block 45µM
CCn1c(=O)c(C(=O)Nn2c(C)nc3ccccc3c2=O)c(O)c2ccccc21	BAZ2B block 50µM
C/C(=N\Nc1nc2ccccc2c(=O)n1O)c1ccco1	PI5P4Ka inh inconclusive, PLK1 PBD inh 21µM, JMJD2A Tudor inh inconclusive, HP1b binding inh inconclusive
O=C(CN1C(=O)COc2ccc(S(=O)(=O)N3CCCC3)cc21)N1CCN(c2ccccc2F)CC1	none (no result: PI5P4Ka inh, PLK1 PBD inh)
Nc1nc2c(ncn2[C@@H]2O[C@H](CNS(=O)(=O)N3CCCC3)[C@@H](O)[C@H]2O)c(=O)[nH]1	none (no result: KAT2A inh, JMJD2A Tudor inh, HP1b binding inh, BAZ2B block)
CCC(C)Sc1ccc([C@@H]2[C@H]3C(=O)N(C)C(=O)[C@H]3[C@]3(C(=O)OC)CCCN23)cc1 (stereo partly drawn)	none (no result: BAZ2B block)
COc1ccc(-n2sc3ccc(F)cc3c2=O)cc1	KAT2A inh 2.8µM, PI5P4Ka inh -87, PLK1 PBD inh 2.7µM, JMJD2A Tudor inh 11µM, BAZ2B block 8.9µM
C[C@H](NC(=O)[C@@H]1CCCN1C(=O)[C@@H]1CCCN1C(=O)c1ccc(Cl)cc1)c1ccccc1	none (no result: KAT2A inh, JMJD2A Tudor inh, HP1b binding inh, BAZ2B block)
O=S(=O)(Nc1cc(S(=O)(=O)N2CCOCC2)ccc1O)c1ccc2c(c1)OCCCO2	KAT2A inh inconclusive, PI5P4Ka inh inconclusive, PLK1 PBD inh 4.7µM, HP1b binding inh inconclusive, BAZ2B block 56µM
N#C/C(=C/c1ccc(-c2ccc([N+](=O)[O-])cc2)o1)C(=O)Nc1nc(-c2cccs2)cs1	PI5P4Ka inh -65.7, PLK1 PBD inh inconclusive (no result: KAT2A inh, BAZ2B block)
Cc1ccc(N2C(=O)[C@@H]3[C@H](C2=O)C2c4ccccc4C=CN2[C@@H]3C(=O)c2ccco2)c(C)c1 (stereo partly drawn)	PLK1 PBD inh 27µM, JMJD2A Tudor inh inconclusive
COc1ccc(C(NCC(=O)Nc2c(C)cccc2C)c2ccccc2)cc1 (stereo not drawn)	JMJD2A Tudor inh 20µM, HP1b binding inh 28µM, BAZ2B block 32µM
Oc1c(Br)cc(Br)cc1/C=N/NC(=S)N[C@H]1CC2C=CC1C2 (stereo partly drawn)	PI5P4Ka inh -89, PLK1 PBD inh inconclusive, JMJD2A Tudor inh 40µM
CCc1ccc(N(C(=O)CNC(=O)c2ccco2)C(C(=O)NC2CCCC2)c2cccnc2)cc1 (stereo not drawn)	PLK1 PBD inh inconclusive, JMJD2A Tudor inh 50µM
S=C(NCc1ccccc1)C(=S)NCc1ccccc1	PLK1 PBD inh inconclusive, JMJD2A Tudor inh 35.5µM, HP1b binding inh inconclusive (no result: KAT2A inh, BAZ2B block)
Cc1ccnc(NC(c2ccccc2F)c2ccc3cccnc3c2O)c1 (stereo not drawn)	JMJD2A Tudor inh 12.6µM, BAZ2B block 25.1µM (no result: PI5P4Ka inh, PLK1 PBD inh)
O=C1CCCC(O)=C1N=Nc1cccc(C(=O)O)c1	PI5P4Ka inh inconclusive, JMJD2A Tudor inh 89µM (no result: BAZ2B block)
COc1cc(C2C(C(=O)c3cccs3)=C(O)C(=O)N2CCN2CCOCC2)cc(OC)c1OC (stereo not drawn)	none
Cc1c(Nc2scc(-c3ccccc3)[n+]2-c2ccccc2)c(=O)n(-c2ccccc2)n1C	JMJD2A Tudor inh 56.2µM, HP1b binding inh inconclusive, BAZ2B block 50.1µM
O=[N+]([O-])c1ccc(N=Nc2ccc(O)c3ccccc23)cc1	PI5P4Ka inh -65.8, JMJD2A Tudor inh 3.16µM, HP1b binding inh 7.94µM (no result: KAT2A inh, BAZ2B block)
CC(=O)OCCCNc1cc(Sc2nc3ccccc3s2)c2nonc2c1[N+](=O)[O-]	PLK1 PBD inh 2.12µM
CCOc1ccc(CNCCN2CCCC2)cc1	JMJD2A Tudor inh 13µM, HP1b binding inh inconclusive, BAZ2B block 56µM
CCCCCCc1nc2nc(Cl)c(Cl)nc2[nH]1	none (no result: KAT2A inh, JMJD2A Tudor inh, HP1b binding inh, BAZ2B block)
Cc1cccc(N2CCN(Cc3ccoc3)CC2)c1C	JMJD2A Tudor inh 11µM, HP1b binding inh inconclusive, BAZ2B block 50µM (no result: PI5P4Ka inh)
O=[N+]([O-])c1ccccc1S(=O)(=O)N1CCN(C2CCCC2)CC1	JMJD2A Tudor inh 1.8µM, HP1b binding inh inconclusive, BAZ2B block 79µM
COC(CN(C)C(=O)c1ccc2c(c1)NC(=O)c1ccccc1S2)OC	none
CC(C)OC(=O)c1c(NC(=O)COc2cccc(Br)c2)sc2c1CCCC2	none (no result: PI5P4Ka inh, PLK1 PBD inh)
CSCc1nnc(NC(=O)c2ccc(S(=O)(=O)N(CC(C)C)CC(C)C)cc2)o1	KAT2A inh inconclusive (no result: PI5P4Ka inh, PLK1 PBD inh, JMJD2A Tudor inh, HP1b binding inh)
c1csc(C2Nc3ccccc3-c3nc4ccccc4n32)c1 (stereo not drawn)	none
Cc1ccc(Nc2n[nH]c(=S)s2)cc1C	PI5P4Ka inh -74, PLK1 PBD inh inconclusive (no result: KAT2A inh, JMJD2A Tudor inh, HP1b binding inh, BAZ2B block)
COc1cc(NC(=O)CSc2ncnc3sc4c(c23)CCCC4)c(C(=O)O)cc1OC	PLK1 PBD inh 27µM
CC(C)[C@@H](NC(=O)C1CCN(C(=O)[C@@H]2CCCN2C(=O)OC(C)(C)C)CC1)C(=O)NCc1ccc(F)cc1	none
